From publication PMC7862700, “An all-to-all approach to the identification of sequence-specific readers for epigenetic DNA modifications on cytosine” come the findings set out here.

Assay in all cases: DAPPL (digital affinity profiling via proximity ligation, sequencing); 10 mM Tris-HCl pH 7.5, 50 mM NaCl, 1 mM DTT, 4% glycerol, room temperature, 30 min; GST-TFs on glutathione beads, 16-mer random dsDNA library, 0.1% formaldehyde crosslink after washing; high values mean tight binding
The target in one experiment is T1, FLI1 (Homo sapiens, UniProt Q01543 1-452).
T1 sequence: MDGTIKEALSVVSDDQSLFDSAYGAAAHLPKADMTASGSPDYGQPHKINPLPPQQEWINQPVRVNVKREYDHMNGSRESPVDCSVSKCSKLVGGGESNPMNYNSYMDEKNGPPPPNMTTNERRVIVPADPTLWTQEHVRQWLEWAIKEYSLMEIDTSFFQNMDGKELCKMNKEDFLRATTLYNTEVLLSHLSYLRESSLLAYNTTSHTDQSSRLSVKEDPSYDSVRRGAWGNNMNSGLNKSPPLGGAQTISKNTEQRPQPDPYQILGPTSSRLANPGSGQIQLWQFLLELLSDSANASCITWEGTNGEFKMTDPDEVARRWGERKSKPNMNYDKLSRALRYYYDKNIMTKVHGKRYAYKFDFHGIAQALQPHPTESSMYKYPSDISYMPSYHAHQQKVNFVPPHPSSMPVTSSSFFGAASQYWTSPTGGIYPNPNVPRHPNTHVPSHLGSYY
To be noted: protein: recombinant; tags: N-terminal GST; dsDNA, one strand shown. An outline of the steps:
(§1)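 Sequencing on an Illumina NextSeq500 followed washing, crosslinking with 0.1% formaldehyde, proximity ligation (BsaI/T4 ligase, 1 h, 37 °C) and PCR amplification of pools that had been incubated for 30 min at room temperature with 200 nmole of a random double-stranded 16-mer DNA library in Tris/NaCl/DTT/glycerol buffer. Each pool held DNA-barcoded human transcription factors, expressed in yeast as GST fusions and captured on glutathione beads, plus a tag-only sample. Binding signal is a hexamer's read frequency for a factor divided by its frequency in the tag-only sample.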

Another experiment concerns the target T2, ELK1 (Homo sapiens, UniProt P19419 1-428).
T2 sequence: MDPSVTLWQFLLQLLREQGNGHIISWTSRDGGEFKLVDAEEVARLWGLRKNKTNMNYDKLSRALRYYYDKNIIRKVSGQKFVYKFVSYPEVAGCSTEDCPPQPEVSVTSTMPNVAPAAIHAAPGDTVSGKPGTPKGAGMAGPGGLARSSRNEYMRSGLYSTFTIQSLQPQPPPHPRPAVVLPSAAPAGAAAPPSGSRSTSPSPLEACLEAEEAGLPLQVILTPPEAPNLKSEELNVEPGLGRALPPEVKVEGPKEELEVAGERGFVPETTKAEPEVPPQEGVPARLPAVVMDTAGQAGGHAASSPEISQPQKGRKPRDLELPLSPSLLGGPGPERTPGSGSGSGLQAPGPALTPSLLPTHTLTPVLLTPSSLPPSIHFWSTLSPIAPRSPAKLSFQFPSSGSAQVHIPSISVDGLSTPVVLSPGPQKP
The note with it: protein: recombinant; tags: N-terminal GST; dsDNA, one strand shown. The essentials:
as §1

The target in the next experiment is T3, GABPA (Homo sapiens, UniProt Q06546 1-454).
T3 sequence: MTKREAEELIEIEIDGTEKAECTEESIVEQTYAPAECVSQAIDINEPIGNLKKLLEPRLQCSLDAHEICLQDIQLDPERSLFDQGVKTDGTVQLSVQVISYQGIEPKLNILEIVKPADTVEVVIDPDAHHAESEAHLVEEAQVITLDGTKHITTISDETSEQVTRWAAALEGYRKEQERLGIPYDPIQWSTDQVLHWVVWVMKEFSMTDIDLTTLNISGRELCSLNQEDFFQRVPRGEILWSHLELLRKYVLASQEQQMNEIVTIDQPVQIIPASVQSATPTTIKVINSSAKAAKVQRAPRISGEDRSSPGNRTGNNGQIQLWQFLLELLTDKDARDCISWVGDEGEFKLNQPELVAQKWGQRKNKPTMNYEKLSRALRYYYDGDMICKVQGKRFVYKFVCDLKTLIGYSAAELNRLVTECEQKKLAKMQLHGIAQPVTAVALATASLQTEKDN
The note with it: protein: recombinant; tags: N-terminal GST; dsDNA, one strand shown. The essentials:
as §1

The target of another experiment is T4, ERG (Homo sapiens, UniProt P11308 1-479).
T4 sequence: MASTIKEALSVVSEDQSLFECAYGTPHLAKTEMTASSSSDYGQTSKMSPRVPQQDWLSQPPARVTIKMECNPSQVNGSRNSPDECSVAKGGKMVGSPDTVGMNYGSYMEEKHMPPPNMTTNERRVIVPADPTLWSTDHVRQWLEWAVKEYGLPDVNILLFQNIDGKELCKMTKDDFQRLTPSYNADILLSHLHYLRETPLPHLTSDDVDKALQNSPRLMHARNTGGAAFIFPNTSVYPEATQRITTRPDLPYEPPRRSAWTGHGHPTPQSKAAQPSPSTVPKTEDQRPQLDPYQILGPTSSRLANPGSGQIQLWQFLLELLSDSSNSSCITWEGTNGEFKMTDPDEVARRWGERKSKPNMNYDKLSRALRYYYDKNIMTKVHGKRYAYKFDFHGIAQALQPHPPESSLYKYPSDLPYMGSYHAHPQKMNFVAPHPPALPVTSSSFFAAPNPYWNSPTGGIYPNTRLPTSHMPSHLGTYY
The note with it: protein: recombinant; tags: N-terminal GST; dsDNA, one strand shown. The essentials:
as §1

The target in another experiment is ELF1 (Homo sapiens, UniProt P32519 1-619). To be noted: protein: recombinant; tags: N-terminal GST; dsDNA, one strand shown. The essentials: as §1
ELF1, sequence (P32519 whole entry): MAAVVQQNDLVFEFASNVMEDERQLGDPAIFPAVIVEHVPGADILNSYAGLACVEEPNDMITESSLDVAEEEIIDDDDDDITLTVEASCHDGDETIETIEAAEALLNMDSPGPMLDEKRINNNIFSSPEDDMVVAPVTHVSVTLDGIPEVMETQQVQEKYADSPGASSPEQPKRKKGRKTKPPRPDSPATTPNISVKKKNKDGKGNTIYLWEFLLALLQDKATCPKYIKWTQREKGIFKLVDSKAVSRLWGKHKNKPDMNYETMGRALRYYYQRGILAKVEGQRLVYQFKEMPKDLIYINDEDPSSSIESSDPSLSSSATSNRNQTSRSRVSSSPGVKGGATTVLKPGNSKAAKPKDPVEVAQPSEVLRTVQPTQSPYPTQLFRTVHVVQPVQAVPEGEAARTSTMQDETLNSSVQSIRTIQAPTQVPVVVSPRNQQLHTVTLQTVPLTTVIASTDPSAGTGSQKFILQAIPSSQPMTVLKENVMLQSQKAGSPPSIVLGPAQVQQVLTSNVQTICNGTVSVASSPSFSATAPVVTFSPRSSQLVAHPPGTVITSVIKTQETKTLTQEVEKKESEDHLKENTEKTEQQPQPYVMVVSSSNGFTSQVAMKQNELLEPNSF
Another experiment has as its target T5, EHF (Homo sapiens, UniProt Q9NZC4 1-300).
T5 sequence: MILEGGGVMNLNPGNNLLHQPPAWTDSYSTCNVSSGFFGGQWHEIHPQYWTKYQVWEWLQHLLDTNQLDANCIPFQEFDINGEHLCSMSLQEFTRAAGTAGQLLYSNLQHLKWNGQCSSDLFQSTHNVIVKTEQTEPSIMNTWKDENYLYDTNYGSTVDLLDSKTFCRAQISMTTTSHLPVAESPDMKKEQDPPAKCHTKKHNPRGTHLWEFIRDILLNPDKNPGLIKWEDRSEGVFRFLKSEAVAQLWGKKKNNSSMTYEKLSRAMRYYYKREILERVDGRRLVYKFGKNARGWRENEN
The note with it: protein: recombinant; tags: N-terminal GST; dsDNA, one strand shown. An outline of the steps: as §1

A further experiment has as its target SPI1 (Homo sapiens, UniProt P17947 1-270). The note with it: protein: recombinant; tags: N-terminal GST; dsDNA, one strand shown. The essentials:
as §1

The next experiment concerns the target SPIB (Homo sapiens, UniProt Q01892 1-262). The note with it: protein: recombinant; tags: N-terminal GST; dsDNA, one strand shown. An outline of the steps:
as §1

The target in another experiment is T6, ELK3 (Homo sapiens, UniProt P41970 1-407).
T6 sequence: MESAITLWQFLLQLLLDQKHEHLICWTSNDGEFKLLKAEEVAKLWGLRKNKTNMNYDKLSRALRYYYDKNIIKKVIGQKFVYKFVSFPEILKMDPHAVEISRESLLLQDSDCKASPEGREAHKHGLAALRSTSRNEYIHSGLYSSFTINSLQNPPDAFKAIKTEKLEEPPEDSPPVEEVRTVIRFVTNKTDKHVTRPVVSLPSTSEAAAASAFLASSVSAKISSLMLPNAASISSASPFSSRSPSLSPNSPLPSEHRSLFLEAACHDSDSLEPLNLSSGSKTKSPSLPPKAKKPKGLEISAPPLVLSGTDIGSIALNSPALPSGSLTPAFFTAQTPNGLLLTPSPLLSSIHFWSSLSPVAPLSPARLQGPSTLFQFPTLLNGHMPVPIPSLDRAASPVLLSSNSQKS
To be noted: protein: recombinant; tags: N-terminal GST; dsDNA, one strand shown. An outline of the steps: as §1

The next experiment has as its target T7, FEV (Homo sapiens, UniProt Q99581 1-238).
T7 sequence: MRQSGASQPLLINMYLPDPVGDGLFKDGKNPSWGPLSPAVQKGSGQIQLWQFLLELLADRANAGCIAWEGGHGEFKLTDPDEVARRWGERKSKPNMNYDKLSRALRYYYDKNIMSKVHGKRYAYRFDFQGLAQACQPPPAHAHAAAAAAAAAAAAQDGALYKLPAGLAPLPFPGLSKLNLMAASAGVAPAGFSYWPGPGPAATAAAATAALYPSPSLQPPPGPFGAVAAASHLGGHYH
To be noted: protein: recombinant; tags: N-terminal GST; dsDNA, one strand shown. An outline of the steps:
as §1

The next experiment deals with ETV5 (Homo sapiens, UniProt P41161 1-510). To be noted: protein: recombinant; tags: N-terminal GST; dsDNA, one strand shown. The essentials: as §1
ETV5, sequence (P41161 whole entry): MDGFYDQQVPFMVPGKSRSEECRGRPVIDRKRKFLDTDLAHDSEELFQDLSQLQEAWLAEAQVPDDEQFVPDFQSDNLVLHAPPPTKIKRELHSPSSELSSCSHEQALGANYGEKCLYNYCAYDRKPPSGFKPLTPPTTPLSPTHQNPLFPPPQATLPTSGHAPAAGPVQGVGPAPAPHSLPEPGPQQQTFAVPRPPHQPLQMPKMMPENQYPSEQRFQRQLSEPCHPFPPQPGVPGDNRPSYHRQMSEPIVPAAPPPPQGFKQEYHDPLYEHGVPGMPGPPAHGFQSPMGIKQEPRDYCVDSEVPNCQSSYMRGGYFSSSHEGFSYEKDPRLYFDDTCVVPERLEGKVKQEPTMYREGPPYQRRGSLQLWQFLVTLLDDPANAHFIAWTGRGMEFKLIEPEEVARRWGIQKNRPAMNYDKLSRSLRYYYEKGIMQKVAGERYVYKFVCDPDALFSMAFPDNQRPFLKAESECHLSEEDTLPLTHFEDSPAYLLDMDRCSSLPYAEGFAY
A further experiment addresses HSF1 (Homo sapiens, UniProt Q00613 1-529). To be noted: protein: recombinant; tags: N-terminal GST; chain copies: 3; dsDNA, one strand shown. An outline of the steps: as §1
In a further experiment the target is T8, SPIC (Homo sapiens, UniProt Q8N5J4 1-248).
T8 sequence: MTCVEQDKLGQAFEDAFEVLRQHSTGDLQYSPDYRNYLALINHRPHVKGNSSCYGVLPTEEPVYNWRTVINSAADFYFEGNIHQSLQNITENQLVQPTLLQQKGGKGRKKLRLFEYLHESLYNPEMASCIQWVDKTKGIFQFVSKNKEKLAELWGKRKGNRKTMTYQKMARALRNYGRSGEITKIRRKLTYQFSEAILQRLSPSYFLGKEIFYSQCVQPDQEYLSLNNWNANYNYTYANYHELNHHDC
The note with it: protein: recombinant; tags: N-terminal GST; dsDNA, one strand shown. An outline of the steps:
as §1

The target of a further experiment is ELF4 (Homo sapiens, UniProt Q99607 1-663). To be noted: protein: recombinant; tags: N-terminal GST; dsDNA, one strand shown. An outline of the steps: as §1
ELF4, sequence (Q99607 whole entry): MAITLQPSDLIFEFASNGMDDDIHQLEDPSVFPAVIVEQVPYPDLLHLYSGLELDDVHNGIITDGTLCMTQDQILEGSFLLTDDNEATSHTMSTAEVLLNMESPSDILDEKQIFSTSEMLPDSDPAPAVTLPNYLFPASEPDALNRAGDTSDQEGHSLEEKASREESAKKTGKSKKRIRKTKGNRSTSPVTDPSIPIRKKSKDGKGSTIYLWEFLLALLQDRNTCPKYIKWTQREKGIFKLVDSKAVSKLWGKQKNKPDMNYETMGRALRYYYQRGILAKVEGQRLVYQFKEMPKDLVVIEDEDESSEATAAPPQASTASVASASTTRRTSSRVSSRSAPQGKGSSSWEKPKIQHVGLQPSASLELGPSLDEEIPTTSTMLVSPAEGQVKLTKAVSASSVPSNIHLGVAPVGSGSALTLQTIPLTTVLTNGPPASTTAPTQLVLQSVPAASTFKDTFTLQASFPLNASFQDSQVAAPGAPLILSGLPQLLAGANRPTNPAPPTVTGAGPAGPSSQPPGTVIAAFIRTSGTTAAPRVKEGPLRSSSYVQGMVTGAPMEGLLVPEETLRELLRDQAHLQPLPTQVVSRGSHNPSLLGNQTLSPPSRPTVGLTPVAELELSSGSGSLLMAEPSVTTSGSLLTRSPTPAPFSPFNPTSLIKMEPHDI
For another experiment, the target named is T9, ELK4 (Homo sapiens, UniProt P28324-2 1-405).
T9 sequence: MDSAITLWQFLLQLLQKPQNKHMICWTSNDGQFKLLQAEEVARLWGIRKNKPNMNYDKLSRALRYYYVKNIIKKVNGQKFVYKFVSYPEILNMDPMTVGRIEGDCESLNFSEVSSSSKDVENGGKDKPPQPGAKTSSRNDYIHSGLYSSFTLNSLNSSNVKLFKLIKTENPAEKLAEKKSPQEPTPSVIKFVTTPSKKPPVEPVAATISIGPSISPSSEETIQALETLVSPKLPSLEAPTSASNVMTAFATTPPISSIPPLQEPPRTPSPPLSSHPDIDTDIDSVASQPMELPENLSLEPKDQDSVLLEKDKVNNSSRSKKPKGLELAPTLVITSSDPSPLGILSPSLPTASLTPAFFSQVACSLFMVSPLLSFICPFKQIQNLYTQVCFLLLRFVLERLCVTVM
To be noted: protein: recombinant; tags: N-terminal GST; dsDNA, one strand shown. The essentials: as §1

The target of another experiment is T10, ETV2 (Homo sapiens, UniProt O00321 1-342).
T10 sequence: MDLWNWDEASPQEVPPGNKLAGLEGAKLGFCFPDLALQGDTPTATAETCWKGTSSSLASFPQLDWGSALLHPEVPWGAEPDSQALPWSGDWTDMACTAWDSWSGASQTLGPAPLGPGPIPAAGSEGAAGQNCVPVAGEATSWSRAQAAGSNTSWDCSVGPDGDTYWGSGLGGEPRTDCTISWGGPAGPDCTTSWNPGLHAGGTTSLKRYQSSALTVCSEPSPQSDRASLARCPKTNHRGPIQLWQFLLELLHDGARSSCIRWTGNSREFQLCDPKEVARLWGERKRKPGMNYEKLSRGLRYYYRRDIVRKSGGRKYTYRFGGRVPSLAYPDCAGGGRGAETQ
The note with it: protein: recombinant; tags: N-terminal GST; dsDNA, one strand shown. An outline of the steps:
as §1

The target in another experiment is T11, ELF3 (Homo sapiens, UniProt P78545 1-371).
T11 sequence: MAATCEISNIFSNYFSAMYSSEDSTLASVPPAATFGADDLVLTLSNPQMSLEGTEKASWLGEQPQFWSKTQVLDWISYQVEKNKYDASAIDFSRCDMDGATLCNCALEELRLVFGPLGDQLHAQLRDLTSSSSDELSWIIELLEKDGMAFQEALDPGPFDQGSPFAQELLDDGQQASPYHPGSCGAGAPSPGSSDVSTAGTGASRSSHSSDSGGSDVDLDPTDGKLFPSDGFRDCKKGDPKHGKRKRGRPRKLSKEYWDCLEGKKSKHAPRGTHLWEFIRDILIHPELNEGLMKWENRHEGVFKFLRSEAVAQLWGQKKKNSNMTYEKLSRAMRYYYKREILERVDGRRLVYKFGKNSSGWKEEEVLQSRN
To be noted: protein: recombinant; tags: N-terminal GST; dsDNA, one strand shown. The essentials: as §1

The next experiment deals with ETV1 (Homo sapiens, UniProt P50549 1-477). The note with it: protein: recombinant; tags: N-terminal GST; dsDNA, one strand shown. An outline of the steps: as §1
ETV1, sequence (P50549 whole entry): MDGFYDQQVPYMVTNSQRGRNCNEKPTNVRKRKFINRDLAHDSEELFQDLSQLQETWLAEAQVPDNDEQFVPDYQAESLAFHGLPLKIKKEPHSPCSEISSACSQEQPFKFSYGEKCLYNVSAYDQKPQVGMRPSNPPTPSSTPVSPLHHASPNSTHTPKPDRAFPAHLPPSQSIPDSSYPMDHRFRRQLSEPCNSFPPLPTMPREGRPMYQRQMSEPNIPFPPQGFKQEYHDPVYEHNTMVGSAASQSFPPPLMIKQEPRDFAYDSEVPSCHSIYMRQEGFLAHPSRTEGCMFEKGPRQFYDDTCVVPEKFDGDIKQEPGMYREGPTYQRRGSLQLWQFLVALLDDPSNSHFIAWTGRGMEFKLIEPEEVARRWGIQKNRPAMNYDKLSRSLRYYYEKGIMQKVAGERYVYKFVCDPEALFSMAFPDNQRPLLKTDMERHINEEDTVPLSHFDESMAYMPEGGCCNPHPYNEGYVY

SPIB, sequence (Q01892 whole entry): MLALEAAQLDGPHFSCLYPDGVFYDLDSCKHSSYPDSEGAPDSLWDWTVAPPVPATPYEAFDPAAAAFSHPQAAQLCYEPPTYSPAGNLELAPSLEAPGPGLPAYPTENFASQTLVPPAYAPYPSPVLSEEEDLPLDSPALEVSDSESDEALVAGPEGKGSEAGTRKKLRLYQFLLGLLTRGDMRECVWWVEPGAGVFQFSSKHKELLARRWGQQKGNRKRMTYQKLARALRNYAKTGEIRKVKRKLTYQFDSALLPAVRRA
HSF1, sequence (Q00613 whole entry): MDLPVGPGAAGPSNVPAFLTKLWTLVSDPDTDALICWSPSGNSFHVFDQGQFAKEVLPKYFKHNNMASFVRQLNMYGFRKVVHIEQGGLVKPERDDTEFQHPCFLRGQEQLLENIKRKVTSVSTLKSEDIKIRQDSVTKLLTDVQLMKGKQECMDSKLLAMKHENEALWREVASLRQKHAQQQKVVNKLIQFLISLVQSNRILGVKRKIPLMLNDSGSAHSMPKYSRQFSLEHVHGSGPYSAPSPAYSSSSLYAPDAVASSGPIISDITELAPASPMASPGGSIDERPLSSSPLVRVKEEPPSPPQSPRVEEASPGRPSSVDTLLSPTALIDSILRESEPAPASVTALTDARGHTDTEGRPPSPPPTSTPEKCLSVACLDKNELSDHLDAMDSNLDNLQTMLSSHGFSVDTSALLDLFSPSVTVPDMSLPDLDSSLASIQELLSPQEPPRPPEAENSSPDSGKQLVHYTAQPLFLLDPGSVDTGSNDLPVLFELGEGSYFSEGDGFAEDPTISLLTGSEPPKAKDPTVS

GGTTCC: the binding signal is 1.52 fold enrichment (6-mer frequency, TF over GST control) with FLI1; 1.64 fold enrichment (6-mer frequency, TF over GST control) with ELK1; 1.37 fold enrichment (6-mer frequency, TF over GST control) with GABPA; 1.54 fold enrichment (6-mer frequency, TF over GST control) with ERG; 1.53 fold enrichment (6-mer frequency, TF over GST control) in the experiment with ELF1; 1.59 fold enrichment (6-mer frequency, TF over GST control) in the experiment with EHF. Besides, the binding signal with SPI1 is 1.75 fold enrichment (6-mer frequency, TF over GST control); with SPIB it was 1.59 fold enrichment (6-mer frequency, TF over GST control); in the experiment with ELK3 it was 1.52 fold enrichment (6-mer frequency, TF over GST control); with FEV it was 1.68 fold enrichment (6-mer frequency, TF over GST control); with ETV5, 1.57 fold enrichment (6-mer frequency, TF over GST control); with HSF1 it was 1.13 fold enrichment (6-mer frequency, TF over GST control). Also, the binding signal in the experiment with SPIC is 1.38 fold enrichment (6-mer frequency, TF over GST control); with ELF4 it was 1.44 fold enrichment (6-mer frequency, TF over GST control); with ELK4 it was 1.38 fold enrichment (6-mer frequency, TF over GST control); in the experiment with ETV2 it was 1.32 fold enrichment (6-mer frequency, TF over GST control); with ELF3, 1.7 fold enrichment (6-mer frequency, TF over GST control); in the experiment with ETV1 it was 1.63 fold enrichment (6-mer frequency, TF over GST control).
